Assays:
Assay in all cases: DAPPL (digital affinity profiling via proximity ligation, sequencing); 10 mM Tris-HCl pH 7.5, 50 mM NaCl, 1 mM DTT, 4% glycerol, room temperature, 30 min; GST-TFs on glutathione beads, 16-mer random dsDNA library, 0.1% formaldehyde crosslink after washing; high values mean tight binding
Conditions in all cases: protein: recombinant; tags: N-terminal GST; dsDNA, one strand shown
[1] = target: T1, FLI1 (Homo sapiens, UniProt Q01543 1-452)
T1 sequence: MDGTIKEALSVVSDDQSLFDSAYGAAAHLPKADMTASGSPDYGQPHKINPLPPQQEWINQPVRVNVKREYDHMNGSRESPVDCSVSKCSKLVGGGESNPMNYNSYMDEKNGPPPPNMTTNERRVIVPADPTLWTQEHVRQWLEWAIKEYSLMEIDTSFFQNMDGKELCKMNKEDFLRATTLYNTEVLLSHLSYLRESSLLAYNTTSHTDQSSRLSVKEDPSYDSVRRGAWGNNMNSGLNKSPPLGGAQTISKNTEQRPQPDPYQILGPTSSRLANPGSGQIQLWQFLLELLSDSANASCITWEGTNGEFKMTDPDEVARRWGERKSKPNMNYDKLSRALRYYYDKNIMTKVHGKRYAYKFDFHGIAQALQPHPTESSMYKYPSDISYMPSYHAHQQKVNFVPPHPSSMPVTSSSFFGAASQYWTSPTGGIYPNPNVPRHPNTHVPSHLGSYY
In short: (§1)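 Pools were built from human transcription factors expressed in yeast as GST fusions, captured on glutathione beads and DNA-barcoded, along with a tag-only sample. Incubation with 200 nmole of a 16-mer random double-stranded DNA library lasted 30 min at room temperature in Tris/NaCl/DTT/glycerol buffer, and was followed by washing, 0.1% formaldehyde crosslinking, proximity ligation, PCR amplification and Illumina NextSeq500 sequencing. Binding signal is the quotient of each hexamer's read frequency for a factor and its frequency for the tag-only sample.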

[2] = target: T2, ELK1 (Homo sapiens, UniProt P19419 1-428)
T2 sequence: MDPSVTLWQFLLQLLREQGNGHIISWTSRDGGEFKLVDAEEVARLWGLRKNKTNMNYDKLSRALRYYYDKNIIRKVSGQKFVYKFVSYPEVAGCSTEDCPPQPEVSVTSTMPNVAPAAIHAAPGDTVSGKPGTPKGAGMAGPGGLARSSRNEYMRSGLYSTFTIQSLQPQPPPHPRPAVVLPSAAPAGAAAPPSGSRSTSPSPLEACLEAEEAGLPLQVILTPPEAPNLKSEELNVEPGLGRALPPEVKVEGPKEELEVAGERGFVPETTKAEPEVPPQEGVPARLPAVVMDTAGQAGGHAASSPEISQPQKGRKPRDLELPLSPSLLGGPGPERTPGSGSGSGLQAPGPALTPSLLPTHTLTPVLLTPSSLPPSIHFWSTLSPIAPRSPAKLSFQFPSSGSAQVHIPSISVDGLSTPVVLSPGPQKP
In short: as §1

[3] = target: T3, GABPA (Homo sapiens, UniProt Q06546 1-454)
T3 sequence: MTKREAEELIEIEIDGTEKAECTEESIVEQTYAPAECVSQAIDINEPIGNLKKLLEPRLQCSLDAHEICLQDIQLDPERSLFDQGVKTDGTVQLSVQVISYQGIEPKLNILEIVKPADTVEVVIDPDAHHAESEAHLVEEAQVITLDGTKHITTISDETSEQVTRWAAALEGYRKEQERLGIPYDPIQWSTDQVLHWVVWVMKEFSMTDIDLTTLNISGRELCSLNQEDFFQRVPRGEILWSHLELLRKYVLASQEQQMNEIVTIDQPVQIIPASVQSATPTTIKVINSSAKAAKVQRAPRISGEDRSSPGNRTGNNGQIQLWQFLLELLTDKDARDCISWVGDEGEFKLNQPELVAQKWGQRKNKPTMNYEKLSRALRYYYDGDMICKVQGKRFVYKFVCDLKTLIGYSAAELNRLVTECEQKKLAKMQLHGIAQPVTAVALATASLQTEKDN
In short: as §1

[4] = target: T4, ERG (Homo sapiens, UniProt P11308 1-479)
T4 sequence: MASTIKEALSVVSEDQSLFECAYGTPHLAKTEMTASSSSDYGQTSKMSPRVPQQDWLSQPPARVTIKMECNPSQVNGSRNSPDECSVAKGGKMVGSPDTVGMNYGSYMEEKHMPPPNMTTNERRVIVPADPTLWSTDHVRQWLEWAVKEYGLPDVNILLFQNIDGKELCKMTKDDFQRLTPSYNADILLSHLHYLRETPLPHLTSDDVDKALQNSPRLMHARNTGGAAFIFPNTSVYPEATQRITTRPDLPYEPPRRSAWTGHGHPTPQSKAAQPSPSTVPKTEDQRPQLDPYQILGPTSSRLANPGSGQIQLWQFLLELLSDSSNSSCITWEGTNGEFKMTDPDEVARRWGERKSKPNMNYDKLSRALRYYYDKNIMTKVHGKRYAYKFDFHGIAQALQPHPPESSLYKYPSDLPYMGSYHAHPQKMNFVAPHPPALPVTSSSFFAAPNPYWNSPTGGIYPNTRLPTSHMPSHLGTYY
In short: as §1

[5] = target: ELF1 (Homo sapiens, UniProt P32519 1-619)
In short: as §1

[6] = target: SPI1 (Homo sapiens, UniProt P17947 1-270)
In short: as §1

[7] = target: T5, ELK3 (Homo sapiens, UniProt P41970 1-407)
T5 sequence: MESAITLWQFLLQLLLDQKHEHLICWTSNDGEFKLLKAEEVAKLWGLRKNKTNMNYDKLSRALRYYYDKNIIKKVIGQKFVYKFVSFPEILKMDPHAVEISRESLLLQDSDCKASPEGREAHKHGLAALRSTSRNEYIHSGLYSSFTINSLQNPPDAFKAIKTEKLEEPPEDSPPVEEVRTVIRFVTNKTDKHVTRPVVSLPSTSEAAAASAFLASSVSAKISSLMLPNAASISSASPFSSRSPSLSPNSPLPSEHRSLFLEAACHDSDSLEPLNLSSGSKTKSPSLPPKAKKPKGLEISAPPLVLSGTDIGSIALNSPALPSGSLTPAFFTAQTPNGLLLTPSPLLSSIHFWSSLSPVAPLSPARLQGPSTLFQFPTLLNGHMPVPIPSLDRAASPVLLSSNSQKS
In short: as §1

[8] = target: SPIB (Homo sapiens, UniProt Q01892 1-262)
In short: as §1

[9] = target: T6, EHF (Homo sapiens, UniProt Q9NZC4 1-300)
T6 sequence: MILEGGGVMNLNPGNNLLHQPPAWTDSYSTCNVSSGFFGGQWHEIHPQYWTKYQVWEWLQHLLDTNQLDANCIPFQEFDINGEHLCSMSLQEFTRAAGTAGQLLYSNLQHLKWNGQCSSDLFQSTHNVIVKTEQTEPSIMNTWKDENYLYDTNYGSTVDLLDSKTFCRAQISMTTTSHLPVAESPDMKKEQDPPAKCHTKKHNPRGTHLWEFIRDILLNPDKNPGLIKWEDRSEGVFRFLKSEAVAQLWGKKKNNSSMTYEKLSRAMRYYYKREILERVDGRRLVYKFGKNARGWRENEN
In short: as §1

Chain of SPIB (Q01892 whole entry): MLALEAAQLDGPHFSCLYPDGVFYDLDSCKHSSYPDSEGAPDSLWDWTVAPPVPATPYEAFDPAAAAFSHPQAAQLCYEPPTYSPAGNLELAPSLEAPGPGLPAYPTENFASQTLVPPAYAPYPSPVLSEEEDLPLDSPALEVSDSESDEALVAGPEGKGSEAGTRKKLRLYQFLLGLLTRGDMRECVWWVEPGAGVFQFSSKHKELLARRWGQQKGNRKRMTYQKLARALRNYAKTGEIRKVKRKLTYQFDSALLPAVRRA
Chain of ELF1 (P32519 whole entry): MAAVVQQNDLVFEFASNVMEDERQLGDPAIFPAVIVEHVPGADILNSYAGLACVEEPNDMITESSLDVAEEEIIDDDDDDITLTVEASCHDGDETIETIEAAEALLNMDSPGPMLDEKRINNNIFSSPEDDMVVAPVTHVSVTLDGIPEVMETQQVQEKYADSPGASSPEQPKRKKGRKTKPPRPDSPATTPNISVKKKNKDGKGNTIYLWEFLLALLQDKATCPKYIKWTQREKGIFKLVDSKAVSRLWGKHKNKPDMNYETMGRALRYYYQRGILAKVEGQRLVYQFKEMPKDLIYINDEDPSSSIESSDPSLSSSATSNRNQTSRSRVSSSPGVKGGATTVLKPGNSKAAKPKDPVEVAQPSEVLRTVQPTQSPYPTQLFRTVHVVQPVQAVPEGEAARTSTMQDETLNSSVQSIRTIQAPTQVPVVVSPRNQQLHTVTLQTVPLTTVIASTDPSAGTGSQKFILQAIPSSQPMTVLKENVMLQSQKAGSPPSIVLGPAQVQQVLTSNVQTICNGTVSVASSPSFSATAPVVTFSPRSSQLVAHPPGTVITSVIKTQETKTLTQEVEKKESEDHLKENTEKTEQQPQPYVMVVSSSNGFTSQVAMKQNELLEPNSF

## AGACCT
[1]
  binding signal: 1.01 fold enrichment (6-mer frequency, TF over GST control)
[2]
  binding signal: 1.04 fold enrichment (6-mer frequency, TF over GST control)
[3]
  binding signal: 1.02 fold enrichment (6-mer frequency, TF over GST control)
[4]
  binding signal: 1 fold enrichment (6-mer frequency, TF over GST control)
[5]
  binding signal: 1.05 fold enrichment (6-mer frequency, TF over GST control)
[6]
  binding signal: 1.06 fold enrichment (6-mer frequency, TF over GST control)
[7]
  binding signal: 1.01 fold enrichment (6-mer frequency, TF over GST control)

## TATCAA
[1]
  binding signal: 1.1 fold enrichment (6-mer frequency, TF over GST control)
[2]
  binding signal: 1.06 fold enrichment (6-mer frequency, TF over GST control)
[3]
  binding signal: 1.13 fold enrichment (6-mer frequency, TF over GST control)
[4]
  binding signal: 1.03 fold enrichment (6-mer frequency, TF over GST control)
[5]
  binding signal: 1.02 fold enrichment (6-mer frequency, TF over GST control)
[6]
  binding signal: 1.02 fold enrichment (6-mer frequency, TF over GST control)
[7]
  binding signal: 1.02 fold enrichment (6-mer frequency, TF over GST control)

## GAATAC
[1]
  binding signal: 1.1 fold enrichment (6-mer frequency, TF over GST control)
[2]
  binding signal: 1.1 fold enrichment (6-mer frequency, TF over GST control)
[3]
  binding signal: 1.11 fold enrichment (6-mer frequency, TF over GST control)
[5]
  binding signal: 1.08 fold enrichment (6-mer frequency, TF over GST control)

## TAACGA
[1]
  binding signal: 1.09 fold enrichment (6-mer frequency, TF over GST control)
[2]
  binding signal: 1.04 fold enrichment (6-mer frequency, TF over GST control)
[3]
  binding signal: 1.07 fold enrichment (6-mer frequency, TF over GST control)
[4]
  binding signal: 1.08 fold enrichment (6-mer frequency, TF over GST control)
[5]
  binding signal: 1.03 fold enrichment (6-mer frequency, TF over GST control)
[6]
  binding signal: 1.06 fold enrichment (6-mer frequency, TF over GST control)
[8]
  binding signal: 1.1 fold enrichment (6-mer frequency, TF over GST control)
[7]
  binding signal: 1.03 fold enrichment (6-mer frequency, TF over GST control)

## TGTGGA
[1]
  binding signal: 1.08 fold enrichment (6-mer frequency, TF over GST control)
[2]
  binding signal: 1.01 fold enrichment (6-mer frequency, TF over GST control)
[3]
  binding signal: 1.06 fold enrichment (6-mer frequency, TF over GST control)
[4]
  binding signal: 1.16 fold enrichment (6-mer frequency, TF over GST control)
[5]
  binding signal: 1.11 fold enrichment (6-mer frequency, TF over GST control)
[6]
  binding signal: 1.09 fold enrichment (6-mer frequency, TF over GST control)
[8]
  binding signal: 1.1 fold enrichment (6-mer frequency, TF over GST control)
[7]
  binding signal: 1.04 fold enrichment (6-mer frequency, TF over GST control)

## GTATGG
[1]
  binding signal: 1.12 fold enrichment (6-mer frequency, TF over GST control)
[2]
  binding signal: 1.04 fold enrichment (6-mer frequency, TF over GST control)
[3]
  binding signal: 1.04 fold enrichment (6-mer frequency, TF over GST control)
[5]
  binding signal: 1.08 fold enrichment (6-mer frequency, TF over GST control)
[9]
  binding signal: 1.05 fold enrichment (6-mer frequency, TF over GST control)
[6]
  binding signal: 1.06 fold enrichment (6-mer frequency, TF over GST control)
[8]
  binding signal: 1.1 fold enrichment (6-mer frequency, TF over GST control)

## AGGTTT
[1]
  binding signal: 1.02 fold enrichment (6-mer frequency, TF over GST control)
[2]
  binding signal: 1.04 fold enrichment (6-mer frequency, TF over GST control)
[3]
  binding signal: 1.08 fold enrichment (6-mer frequency, TF over GST control)
[4]
  binding signal: 1.06 fold enrichment (6-mer frequency, TF over GST control)
[9]
  binding signal: 1.07 fold enrichment (6-mer frequency, TF over GST control)
[6]
  binding signal: 1.06 fold enrichment (6-mer frequency, TF over GST control)
[8]
  binding signal: 1.04 fold enrichment (6-mer frequency, TF over GST control)
[7]
  binding signal: 1.13 fold enrichment (6-mer frequency, TF over GST control)

## TGGTTA
[1]
  binding signal: 1.17 fold enrichment (6-mer frequency, TF over GST control)
[2]
  binding signal: 1.08 fold enrichment (6-mer frequency, TF over GST control)
[3]
  binding signal: 1.09 fold enrichment (6-mer frequency, TF over GST control)
[4]
  binding signal: 1.13 fold enrichment (6-mer frequency, TF over GST control)
[5]
  binding signal: 1.1 fold enrichment (6-mer frequency, TF over GST control)
[6]
  binding signal: 1.15 fold enrichment (6-mer frequency, TF over GST control)
[8]
  binding signal: 1.12 fold enrichment (6-mer frequency, TF over GST control)
[7]
  binding signal: 1.13 fold enrichment (6-mer frequency, TF over GST control)

## TAGGTC
[1]
  binding signal: 1.06 fold enrichment (6-mer frequency, TF over GST control)
[2]
  binding signal: 1.03 fold enrichment (6-mer frequency, TF over GST control)
[3]
  binding signal: 1.1 fold enrichment (6-mer frequency, TF over GST control)
[4]
  binding signal: 1.03 fold enrichment (6-mer frequency, TF over GST control)
[5]
  binding signal: 1.01 fold enrichment (6-mer frequency, TF over GST control)
[8]
  binding signal: 1.01 fold enrichment (6-mer frequency, TF over GST control)
[7]
  binding signal: 1.08 fold enrichment (6-mer frequency, TF over GST control)

## GTAGCA
[1]
  binding signal: 1.03 fold enrichment (6-mer frequency, TF over GST control)
[2]
  binding signal: 1.1 fold enrichment (6-mer frequency, TF over GST control)
[3]
  binding signal: 1.15 fold enrichment (6-mer frequency, TF over GST control)
[5]
  binding signal: 1.16 fold enrichment (6-mer frequency, TF over GST control)
[9]
  binding signal: 1.1 fold enrichment (6-mer frequency, TF over GST control)
[6]
  binding signal: 1.08 fold enrichment (6-mer frequency, TF over GST control)
[8]
  binding signal: 1.03 fold enrichment (6-mer frequency, TF over GST control)
[7]
  binding signal: 1.11 fold enrichment (6-mer frequency, TF over GST control)

## TTGCAG
[1]
  binding signal: 1.12 fold enrichment (6-mer frequency, TF over GST control)
[2]
  binding signal: 1.19 fold enrichment (6-mer frequency, TF over GST control)
[3]
  binding signal: 1.15 fold enrichment (6-mer frequency, TF over GST control)
[4]
  binding signal: 1.15 fold enrichment (6-mer frequency, TF over GST control)
[5]
  binding signal: 1.16 fold enrichment (6-mer frequency, TF over GST control)
[6]
  binding signal: 1.08 fold enrichment (6-mer frequency, TF over GST control)
[8]
  binding signal: 1.16 fold enrichment (6-mer frequency, TF over GST control)
[7]
  binding signal: 1.24 fold enrichment (6-mer frequency, TF over GST control)

## CTCAGG
[1]
  binding signal: 1.08 fold enrichment (6-mer frequency, TF over GST control)
[2]
  binding signal: 1.13 fold enrichment (6-mer frequency, TF over GST control)
[3]
  binding signal: 1.02 fold enrichment (6-mer frequency, TF over GST control)
[4]
  binding signal: 1.1 fold enrichment (6-mer frequency, TF over GST control)
[5]
  binding signal: 1.08 fold enrichment (6-mer frequency, TF over GST control)
[8]
  binding signal: 1.11 fold enrichment (6-mer frequency, TF over GST control)
[7]
  binding signal: 1.07 fold enrichment (6-mer frequency, TF over GST control)
